Assay results published in the supplement of paper PMC6555819.

System: LXRa homodimer (NR concentration 270 nM)
Assay: PBM binding z-score (relative to random genomic background probes); higher = stronger binding; sequences stand for … in GC…GCGATTGACAGCGTAGAATGAAGG
Procedure, shortened: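 Regression normalization was applied to scanned fluorescence from custom Agilent 4×180K protein-binding microarrays. Before scanning, arrays were incubated 1 h with ligand-free nuclear receptor dimers, and binding was detected with antibodies against each partner (one per run). Binding z-scores use the random background probes as reference.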

Sequence	PBM binding z-score
TTACCAAGGTGAAGGTCGTTGACCCCTCTGTAGA	2.15
TAGCCTAGGTCAGACCGGGCCAGTATACGCTATA	-0.437
CCTTACGGGTCAAGATTATAGCACGGGTGGTACG	0.00162
CGAACTAGGTCACGAAAGGTCAAAGTCGAATGAC	7.39
ATCTCTAGGTAAAGTTAGTTCAGTGAATGCAAAT	0.641
AATACAGGGTCATCCTAGGCCAGAGTACGCACAG	3.26
TCTATTAGTTGAGTAGGGCAACCGAAACAGCGGA	-0.201
TTTAGCAGGCCAGAGGGTCACTCAAGAGGTACGG	-0.56
TCATATAGGTAAATCCTAGGTGAAAGTCCGATCT	-0.094
CCTTACGGGTCACTCCAGGTAATAGCATCGGAGT	0.164
CCTTACGGGTCACTGACAAGTTATAGCATTTGGA	0.0997
CCTACTGGACCAAAAAGGTCATTGATGCCGATAA	4.22
CGTCCAAGGTCAATGCTATGTCAGTGAAAGCATT	0.645
CCGACTGGGGCAGAAAGGCTACCATACCATCCGG	-0.431
CGAACGAGGGCATGATTTGATAGCAAATGCCGAT	-0.301
CGTCCAAGGTTAGAGAGGTCAGTGAATGCCGAGT	1.94
GCGACTGGGGCAAAGCAGGTTAACATAAGGTTGG	-0.346
CCTACTGGGCCATTCAGAGGTCATTTATCATATG	8.31
AGTCAAAGTTCACTAGGTAACGTAAGATTCAGCT	3.04
TGTCACAGTTCAAAGGTAACGTAAGTATCCACAC	0.785
TCTAGATGGTCACGGAGGTCACACACGACGGGTA	2.8
ATCTCTAGGTAACCAAGTTAAGTGAATGCCGAAC	0.398
